Each structure is given as a SMILES string. Results filed as inconclusive are left out. Calls of active or inactive are those of the source. Unless noted, the call rests on the fitted dose curve; in most records, active means well fitted curve in the direction sought with a large enough effect; inconclusive means small, poorly fitted or top-dose-only effect, or another doubt; inactive means no such curve, though single readings can be large; an effect the other way counts as inactive or inconclusive.

In assay [1] the target is Lysosomal acid glucosylceramidase (Homo sapiens) (UniProt P04062). The experiment in a line: Glucocerebrosidase-p2 (AID 348; in the data active means potency below about 10 µM; further: potency means the concentration at half of the fitted maximal effect). The following applies: purified GBA, blue fluorogenic substrate, 40 min. The procedure, abridged:
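Compounds titrated from 0.6 nM upwards against 0.2 nM enzyme in pH 5.9 citric acid/KH2PO4, taurocholate, tween-20; blue fluorogenic substrate 80 uM, 40 min room temperature, stopped and read Ex 365/Em 440 for AC50.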

The nature of assay [2]: AP1 Signaling Pathway (AID 357; active means well fitted curve in either direction with a large enough effect, not every such curve was filed as active;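 further: ME-180 reporter cells stimulated with EGF at its EC50 level; on the % scale 0 is the no-effect control and ±100 the full control effect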). To be noted: ME-180 AP-1-bla reporter, EGF-induced, beta-lactamase ratio, 5 h; at 7.69 µM (top of the series) unless noted. The procedure, abridged:
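Titration-series screen for positive or negative modulators of EC50 EGF-induced signaling in ME-180 cells carrying an AP-1-driven beta-lactamase reporter. After 5 hours at 37 degrees Celsius, CCF4 460nm/530nm emission ratio gave %Activity; AC50 values derived.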

For assay [3], the target named is Cytochrome P450 1A2 (Homo sapiens) (UniProt P05177). The experiment in a line: p450-cyp1a2 (AID 410; calls by dose curve; further: potency means the concentration at half of the fitted maximal effect). To be noted: recombinant CYP1A2, luciferin-ME demethylation, luminescence; series mostly up to 57 µM. The procedure, abridged: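 Inhibition was calculated relative to 57 uM furafylline (full inhibition). The reaction used human CYP1A2 at 20nM with Luciferin-ME at its Km, 100uM, driven by an NADPH-regenerating system for 60 min at room temperature.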

A short description of assay [4]: NFAT Signaling Pathway (AID 444; active means well fitted curve in either direction with a large enough effect, not every such curve was filed as active;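 further: carbachol stimulus at about its EC50 of 1 µM final; on the % scale 0 is the no-effect control and ±100 the full control effect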). To be noted: Jurkat NFAT-bla M1, carbachol, beta-lactamase ratio, 5 h; at 7.69 µM (top of the series) unless noted. The procedure, abridged:
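Read-out: CCF4 FRET ratio (460 nm/530 nm) after 1 h RT dye loading, used for %activity and AC50 from titration series. Cells: Jurkat NFAT-β-lactamase/M1 line, treated with compound plus 1 uM carbachol for 5 h, 37 °C.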

A short description of assay [5]: Stat Signaling Pathway (AID 446; active means well fitted curve in either direction with a large enough effect, not every such curve was filed as active;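 further: ME-180 cervical cancer cells given 40 pM IL-6 alongside compound; SIE-controlled beta-lactamase reporter measured as 460/530 nm FRET emission ratio; on the % scale 0 is the no-effect control and ±100 the full control effect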). To be noted: ME-180 (cervical carcinoma) SIE beta-lactamase reporter, IL-6 stimulated, 5 h; at 7.69 µM (top of the series) unless noted. The procedure, abridged:
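ME-180 SIE-bla cells; overnight plating; cpd + IL-6 40 pM, 5 h, 37 C; LiveBLAzer 2.5 h RT; 460/530 nm emission ratio. Normalized to 300 pM IL-6 and 125 nM JAK inhibitor controls.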

Assay [6] has as its target Glucocorticoid receptor (Homo sapiens) (UniProt P04150). The experiment in a line: GR-GFP Redistribution (AID 450;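 active means compounds whose dose series gives a full or clear partial fitted curve of increased nuclear translocation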; further: potency means the concentration at half of the fitted maximal effect). The following applies: U2OS GR-GFP nuclear translocation, laser cytometry, 2 h.
The target is the same in assay [7]. The experiment in a line: GR-EFC Redistribution (AID 451; calls by dose curve; further: potency means the concentration at half of the fitted maximal effect). The following applies: CHO-K1 GR-EFC translocation, beta-gal luminescence, 2 h. The procedure, abridged:
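Translocation of GR-ED fusion to nuclear EA restores b-gal, read by luminescence after 1 h room-temperature detection. Engineered CHO-K1 biosensor cells, 1,000/well, exposed 2 h at 37 C to titrations up to 46 uM final.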

In assay [8] the target is Mitogen-activated protein kinase 10 (Mus musculus) (UniProt Q61831). The experiment in a line: JNK3 AlphaScreen Assay (AID 530; active means well fitted curve in either direction with a large enough effect, not every such curve was filed as active;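 further: kinase came from lysate of stimulated human HepG2 cells; signal reports phosphorylation of biotinylated GST-cJun 1-79 at Ser73 with 10 µM ATP; on the % scale 0 is the no-effect control and ±100 the full control effect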). The following applies: JNK3 lysate, c-Jun phosphorylation; series mostly up to 57.1 µM. The procedure, abridged: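 Room-temperature AlphaScreen kinase assay; pre-activated HepG2 lysate as JNK3 source, biotin-GST-cJun(1-79) substrate, 10 uM ATP, compound 15 min preincubation.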
For orientation: In Alpha technology, singlet oxygen from a donor bead excites a nearby acceptor bead.

The target of assay [9] is Cytochrome P450 2C9 (Homo sapiens) (UniProt P11712). The experiment in a line: qHTS Assay for Inhibitors and Substrates of Cytochrome P450 2C9 (AID 883). Further: potency means the concentration at half of the fitted maximal effect; nearly all actives have a fitted effect of over 60% in size. To be noted: recombinant CYP2C9, luciferin-H luminescence, 60 min; series mostly up to 57.1 µM. The procedure, abridged:
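Inhibition of CYP2C9 is scored as loss of luminescence, with 57uM sulphaphenazole defining 100% inhibition. Substrate Luciferin-H is used at 100uM, equal to its KM; enzyme at 10nM in 25mM KPO4, 60 min at 37C with NADPH regeneration.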
Background: qHTS replaces the single test concentration by a dilution series.

In assay [10] the target is Cytochrome P450 3A4 (Homo sapiens) (UniProt P08684). Put plainly: qHTS Assay for Activators of Cytochrome P450 3A4 (AID 885). Further: nearly all actives have a fitted effect of over 65% in size. The following applies: recombinant CYP3A4, Luciferin-PPXE luminescence, 60 min; series mostly up to 57.1 µM. The procedure, abridged:
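20nM CYP3A4 + 25uM Luciferin-PPXE (=KM), 200mM KPO4; cpd 10 min RT; NADPH regen, 60 min RT; stop w/ detection buffer, 20 min; luminescence. Normalized to 57 uM ketoconazole.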

The target in assay [11] is Cytochrome P450 2C19 (Homo sapiens) (UniProt P33261). The experiment in a line: qHTS Assay for Inhibitors and Substrates of Cytochrome P450 2C19 (AID 899). Further: potency means the concentration at half of the fitted maximal effect; nearly all actives have a fitted effect of over 60% in size. To be noted: recombinant CYP2C19, luciferin-H EGE luminescence; series mostly up to 57.1 µM. The procedure, abridged:
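5nM enzyme + 10uM Luciferin-H EGE (=KM), 50mM KPO4; cpd pin-transferred, 10 min 37C; NADPH regen, 60 min 37C; stopped w/ luciferin detection reagent, 20 min; luminescence. Normalized to 57uM ketoconazole (AC100).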

Assay [12] is described as follows: qHTS Assay for Lipid Storage Modulators (AID 1519; calls by dose curve). To be noted: Drosophila S3 cells, BODIPY lipid droplet/cell ratio, laser cytometry, cells loaded with oleic acid; for activity change, negative = inhibition: at 57.5 µM (top of the series). The procedure, abridged: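 Cells seeded at 5,000 per well were treated with compounds over a concentration series and loaded with oleic acid (400 uM, as added). Lipid droplet fluorescence (488 nm excitation, 500-530 nm channel) was read by laser-scanning cytometry and normalized to 20 uM Triacsin C.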

The target in assay [13] is Dual specificity protein kinase CLK4 (Homo sapiens) (UniProt Q9HAZ1). Put plainly: qHTS Assay for Inhibitors of CDC-like Kinase 4 (Kinase-Glo Assay) (AID 1770). Further: nearly all actives have a fitted effect of over 65% in size. Further: potency means the concentration at half of the fitted maximal effect. The following applies: recombinant Clk4, Kinase-Glo ATP depletion luminescence; series mostly up to 66.7 µM. The procedure, abridged:
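25 nM Clk4 with 100 uM RS repeat peptide and 1 uM ATP (final) in Tris pH7.5, 10 mM MgCl2, 4.5 h at room temperature. Remaining ATP measured by Kinase-Glo luciferase luminescence.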

The target is the same in assay [14]. The experiment in a line: qHTS Assay for Inhibitors of CDC-like Kinase 4 (ADP-Glo Assay) (AID 1771). Further: nearly all actives have a fitted effect of over 70% in size. Further: potency means the concentration at half of the fitted maximal effect. To be noted: recombinant CLK4, ADP-Glo luminescence; series mostly up to 80 µM. The procedure, abridged:
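Kinase reaction: Clk4 at 25 nM, RS repeat peptide substrate at 100 uM, ATP at 1 uM, 1 hr, room temperature. Product ADP detected as luciferase signal via ADP-Glo.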

The target is the same in assay [15]. Put plainly: qHTS Assay for Inhibitors of CDC-like Kinase 4 (ADP-FP Assay) (AID 1795). Further: nearly all actives have a fitted effect of over 60% in size. Further: potency means the concentration at half of the fitted maximal effect. To be noted: Transcreener ADP fluorescence polarization; series mostly up to 50 µM. The procedure, abridged:
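Recombinant Clk4 (6.25 nM) phosphorylated 100 uM RS repeat peptide with 1 uM ATP in 25 mM Tris pH 7.5, 10 mM MgCl2, 0.5 mM EGTA, 2.5 mM DTT, 0.01% Triton X-100 for 1 h. ADP was detected by Transcreener ADP2 competitive fluorescence polarization after 30 min at room temperature.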

Assay [16] has as its target Ubiquitin carboxyl-terminal hydrolase 1 (Homo sapiens) (UniProt O94782). Put plainly: Inhibitors of USP1/UAF1: Pilot qHTS (AID 504865).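 Further: rhodamine fluorescence freed from ubiquitin-rhodamine substrate followed over time; top concentration of the series differs between compounds; on the % scale 0 is the no-effect control and ±100 the full control effect; nearly all actives have a fitted effect of over 35% in size.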 The following applies: purified USP1/UAF1, Ub-rhodamine cleavage fluorescence; series mostly up to 54.9 µM. The procedure, abridged:
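USP1/UAF1 complex at 1 nM preincubated 15 min at room temperature with compound, then Ub-Rho substrate added at 150 nM final. Fluorescence (480/540 nm) read kinetically in 50 mM HEPES pH 7.8, 0.5 mM EDTA, 1 mM TCEP, 0.1 mg/ml BSA, 0.01% Tween-20.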

Assay [17] is described as follows: Primary qHTS for small molecule stabilizers of the endoplasmic reticulum resident proteome: Secreted ER Calcium Modulated Protein (SERCaMP) assay (AID 1508630). Further: on the % scale 0 is the no-effect control and ±100 the full control effect. The following applies: SH-SY5Y GLuc-SERCaMP (Gaussia luciferase released on ER calcium loss) secretion, thapsigargin, luminescence; series mostly up to 38.4 µM. The procedure, abridged:
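GLuc-SERCaMP-expressing SH-SY5Y cells, pretreated 16 h with compound, are challenged with thapsigargin to empty ER calcium stores; after 4 h, coelenterazine is added directly to the medium and luminescence is imaged.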

Assay [18] addresses 3',5'-cyclic-AMP phosphodiesterase 4B (Homo sapiens) (UniProt Q07343). Put plainly: qHTS Assay for Inhibitors of PDE-IV (AID 607; active means well fitted activation curve with a large enough effect in the main read-out, with a control signal flat, not every such curve was filed as active; further: % of control where 0% means no effect). To be noted: HEK293 ACTOne CNG channel cells, membrane potential fluorescence; series mostly up to 22.9 µM. The procedure, abridged:
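ACTOne HEK293 cells carry a modified cAMP-gated CNG channel and express endogenous PDE4; plated 1000 cells/well, compounds up to 22.9 uM final. Membrane-potential dye fluorescence (ex 535/em 590) was read; parental cells received 10 uM forskolin + 100 uM RO 20-1724.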

Where [19] appears, read: measured here: cell count channel max response.
Where [20] appears, read: measured here: lipid channel max response.

Sequence of Lysosomal acid glucosylceramidase (Homo sapiens) (P04062 whole entry, looked up): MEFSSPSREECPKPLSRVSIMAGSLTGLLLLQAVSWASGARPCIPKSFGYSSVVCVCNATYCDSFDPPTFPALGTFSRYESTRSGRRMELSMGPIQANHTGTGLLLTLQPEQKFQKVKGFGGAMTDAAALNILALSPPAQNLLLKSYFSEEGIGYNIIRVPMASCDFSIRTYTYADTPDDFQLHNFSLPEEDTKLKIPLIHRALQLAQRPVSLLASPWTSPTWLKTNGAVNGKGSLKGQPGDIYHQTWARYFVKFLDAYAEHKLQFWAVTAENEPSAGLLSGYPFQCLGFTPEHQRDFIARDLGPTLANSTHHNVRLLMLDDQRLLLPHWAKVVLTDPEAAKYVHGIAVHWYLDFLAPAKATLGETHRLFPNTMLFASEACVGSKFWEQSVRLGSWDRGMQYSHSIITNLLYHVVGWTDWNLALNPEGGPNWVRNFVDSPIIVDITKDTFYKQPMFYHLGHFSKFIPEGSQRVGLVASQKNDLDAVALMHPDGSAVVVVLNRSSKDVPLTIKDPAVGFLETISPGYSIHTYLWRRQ
Sequence of Cytochrome P450 1A2 (Homo sapiens) (P05177 whole entry, looked up): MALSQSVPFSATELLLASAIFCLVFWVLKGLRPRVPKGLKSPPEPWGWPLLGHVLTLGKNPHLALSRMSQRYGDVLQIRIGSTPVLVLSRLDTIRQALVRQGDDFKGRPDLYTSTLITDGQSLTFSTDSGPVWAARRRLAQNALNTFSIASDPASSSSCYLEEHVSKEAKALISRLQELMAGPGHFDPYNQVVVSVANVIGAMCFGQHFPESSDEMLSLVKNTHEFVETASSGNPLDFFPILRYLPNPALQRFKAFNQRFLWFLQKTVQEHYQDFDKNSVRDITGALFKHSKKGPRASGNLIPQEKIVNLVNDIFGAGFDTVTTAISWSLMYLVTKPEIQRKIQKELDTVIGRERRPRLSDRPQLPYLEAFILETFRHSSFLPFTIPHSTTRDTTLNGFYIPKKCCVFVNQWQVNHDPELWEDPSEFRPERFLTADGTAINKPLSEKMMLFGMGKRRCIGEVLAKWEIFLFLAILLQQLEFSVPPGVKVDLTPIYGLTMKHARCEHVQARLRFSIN
Sequence of Glucocorticoid receptor (Homo sapiens) (P04150 whole entry, looked up): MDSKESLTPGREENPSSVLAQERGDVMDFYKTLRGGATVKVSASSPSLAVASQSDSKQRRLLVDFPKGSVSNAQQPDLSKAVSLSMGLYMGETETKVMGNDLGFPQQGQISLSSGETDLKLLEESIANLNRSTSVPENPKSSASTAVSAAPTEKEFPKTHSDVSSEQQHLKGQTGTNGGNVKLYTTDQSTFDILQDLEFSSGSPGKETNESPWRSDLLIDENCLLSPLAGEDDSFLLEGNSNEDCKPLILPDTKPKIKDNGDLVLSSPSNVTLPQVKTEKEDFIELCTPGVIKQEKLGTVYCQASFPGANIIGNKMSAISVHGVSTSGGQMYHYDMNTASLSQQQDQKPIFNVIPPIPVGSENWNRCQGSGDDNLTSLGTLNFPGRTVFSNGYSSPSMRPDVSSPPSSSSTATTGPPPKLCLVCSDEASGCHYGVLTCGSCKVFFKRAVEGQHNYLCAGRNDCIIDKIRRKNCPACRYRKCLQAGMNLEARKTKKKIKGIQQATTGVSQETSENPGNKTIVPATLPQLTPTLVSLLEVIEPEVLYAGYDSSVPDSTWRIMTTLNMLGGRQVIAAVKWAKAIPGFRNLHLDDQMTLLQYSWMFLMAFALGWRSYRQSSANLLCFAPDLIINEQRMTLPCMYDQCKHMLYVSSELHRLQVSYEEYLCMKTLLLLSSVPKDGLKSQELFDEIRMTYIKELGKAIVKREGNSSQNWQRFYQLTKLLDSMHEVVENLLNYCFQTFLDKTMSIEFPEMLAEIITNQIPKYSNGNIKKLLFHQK
Sequence of Dual specificity protein kinase CLK4 (Homo sapiens) (Q9HAZ1 whole entry, looked up): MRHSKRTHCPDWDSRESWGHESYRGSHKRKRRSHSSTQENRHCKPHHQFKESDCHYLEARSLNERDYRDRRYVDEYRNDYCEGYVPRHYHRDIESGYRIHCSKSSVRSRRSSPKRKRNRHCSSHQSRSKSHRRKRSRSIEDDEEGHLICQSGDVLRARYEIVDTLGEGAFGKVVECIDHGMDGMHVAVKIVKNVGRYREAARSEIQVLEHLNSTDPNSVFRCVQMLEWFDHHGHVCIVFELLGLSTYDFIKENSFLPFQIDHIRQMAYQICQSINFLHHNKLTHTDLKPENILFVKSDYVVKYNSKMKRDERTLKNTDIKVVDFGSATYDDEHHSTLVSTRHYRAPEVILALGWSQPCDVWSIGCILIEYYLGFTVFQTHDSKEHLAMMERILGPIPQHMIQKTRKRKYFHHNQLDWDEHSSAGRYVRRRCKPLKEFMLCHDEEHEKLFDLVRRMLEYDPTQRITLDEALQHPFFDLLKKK
Sequence of Cytochrome P450 3A4 (Homo sapiens) (P08684 whole entry, looked up): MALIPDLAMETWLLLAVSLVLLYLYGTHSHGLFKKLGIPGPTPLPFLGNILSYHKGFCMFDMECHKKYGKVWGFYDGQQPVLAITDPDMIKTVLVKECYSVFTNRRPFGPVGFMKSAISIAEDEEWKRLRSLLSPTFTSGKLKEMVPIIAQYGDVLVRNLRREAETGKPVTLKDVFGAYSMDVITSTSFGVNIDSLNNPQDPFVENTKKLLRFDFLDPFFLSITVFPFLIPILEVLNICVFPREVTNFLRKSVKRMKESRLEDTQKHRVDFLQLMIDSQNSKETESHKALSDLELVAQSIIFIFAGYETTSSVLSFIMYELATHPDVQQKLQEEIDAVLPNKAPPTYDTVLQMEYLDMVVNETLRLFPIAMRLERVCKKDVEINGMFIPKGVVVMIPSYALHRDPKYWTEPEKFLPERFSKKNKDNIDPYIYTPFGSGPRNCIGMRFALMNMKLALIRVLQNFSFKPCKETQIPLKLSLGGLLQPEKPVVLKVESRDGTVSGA
Sequence of Ubiquitin carboxyl-terminal hydrolase 1 (Homo sapiens) (O94782 whole entry, looked up): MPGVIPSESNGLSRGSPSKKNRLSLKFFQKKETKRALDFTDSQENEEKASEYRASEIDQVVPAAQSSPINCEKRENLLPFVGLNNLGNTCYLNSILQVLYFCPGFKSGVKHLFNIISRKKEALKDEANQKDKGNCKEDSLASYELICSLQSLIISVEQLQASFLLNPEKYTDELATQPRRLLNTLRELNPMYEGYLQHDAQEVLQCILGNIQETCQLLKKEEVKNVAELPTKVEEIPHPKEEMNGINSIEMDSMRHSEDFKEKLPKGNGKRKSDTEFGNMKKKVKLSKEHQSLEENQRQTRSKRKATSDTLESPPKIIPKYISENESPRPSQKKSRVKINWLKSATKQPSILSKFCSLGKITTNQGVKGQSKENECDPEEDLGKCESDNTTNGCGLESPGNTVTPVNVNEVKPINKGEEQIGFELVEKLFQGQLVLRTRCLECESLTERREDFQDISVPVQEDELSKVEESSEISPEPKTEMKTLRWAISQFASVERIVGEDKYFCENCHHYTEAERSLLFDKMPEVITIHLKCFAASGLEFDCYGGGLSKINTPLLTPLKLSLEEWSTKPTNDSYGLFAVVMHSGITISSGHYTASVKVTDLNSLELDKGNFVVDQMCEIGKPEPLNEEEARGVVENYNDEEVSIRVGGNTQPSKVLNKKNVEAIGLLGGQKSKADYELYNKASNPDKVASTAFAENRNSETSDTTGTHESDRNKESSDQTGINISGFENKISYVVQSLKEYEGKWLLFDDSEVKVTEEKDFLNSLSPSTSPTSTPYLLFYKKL
Sequence of Cytochrome P450 2C9 (Homo sapiens) (P11712 whole entry, looked up): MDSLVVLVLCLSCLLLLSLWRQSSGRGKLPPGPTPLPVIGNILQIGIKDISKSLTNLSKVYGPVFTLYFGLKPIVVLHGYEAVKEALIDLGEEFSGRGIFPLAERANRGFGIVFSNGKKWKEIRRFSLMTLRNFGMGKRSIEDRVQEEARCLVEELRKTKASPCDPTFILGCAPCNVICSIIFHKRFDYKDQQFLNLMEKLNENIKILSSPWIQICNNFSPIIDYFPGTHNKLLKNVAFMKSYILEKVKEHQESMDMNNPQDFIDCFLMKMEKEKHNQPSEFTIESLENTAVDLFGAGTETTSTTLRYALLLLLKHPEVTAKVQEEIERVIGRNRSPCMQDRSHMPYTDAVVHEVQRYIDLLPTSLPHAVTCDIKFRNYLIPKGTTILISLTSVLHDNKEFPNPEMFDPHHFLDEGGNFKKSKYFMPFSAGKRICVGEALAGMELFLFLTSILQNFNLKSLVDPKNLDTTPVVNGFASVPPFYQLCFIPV
Sequence of Cytochrome P450 2C19 (Homo sapiens) (P33261 whole entry, looked up): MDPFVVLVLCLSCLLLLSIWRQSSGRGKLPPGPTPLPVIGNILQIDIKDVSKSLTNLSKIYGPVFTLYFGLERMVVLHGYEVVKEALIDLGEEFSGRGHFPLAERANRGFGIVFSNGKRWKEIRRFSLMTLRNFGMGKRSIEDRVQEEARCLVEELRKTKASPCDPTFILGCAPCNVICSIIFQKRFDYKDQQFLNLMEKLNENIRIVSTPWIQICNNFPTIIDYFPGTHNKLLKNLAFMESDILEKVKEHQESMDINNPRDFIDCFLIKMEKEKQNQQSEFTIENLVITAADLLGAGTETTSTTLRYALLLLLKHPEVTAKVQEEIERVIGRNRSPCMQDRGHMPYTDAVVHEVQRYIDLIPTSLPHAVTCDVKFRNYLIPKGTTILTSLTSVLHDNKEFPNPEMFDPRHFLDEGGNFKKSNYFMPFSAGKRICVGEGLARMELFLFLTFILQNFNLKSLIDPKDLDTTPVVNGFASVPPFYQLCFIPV

As to `COc1cccc(-c2nc(NCc3ccccc3)c3ccccc3n2)c1`, the Potency is > 11.4 µM (inactive) in assay [1]; 3.16 µM (active) in assay [3]; > 46 µM (inactive) in [6]; > 46 µM (inactive) in assay [7]; 1.26 µM (active) in assay [9]; 3.98 µM (active) in assay [11]. In addition, the Potency in [13] is 6.31 µM (active); in [14], 6.31 µM (active); in [15] it was 2.24 µM (active). Further, the activity change, negative = inhibition in assay [2] is -17.6% (inactive); in assay [4], 0.742% (inactive); in assay [12] it was -4.54% (inactive). For the same compound, in [5], the activity, negative = inhibition was -12.9% (inactive). Also, in assay [8], the outcome was inactive. In addition, the Potency entry in [10], in assay [16] and in assay [17] was “inactive” throughout. Moreover, the max response in [12] (setting [19]) is 10.5%; in [12] (setting [20]), 2.86%.

Turning to `COc1ncc2nc(-c3cc(F)cc(F)c3)c(=O)n(C)c2n1`, the Potency in assay [1] was > 11.4 µM (inactive); in assay [3], 2 µM (active); in assay [6], > 9.22 µM (inactive); in assay [7], > 46 µM (inactive). Besides, the activity change, negative = inhibition in assay [2] was -19.2% (inactive); in assay [4], -1.78% (inactive); in assay [12] it was 5.28% (inactive). Besides, the activity, negative = inhibition in assay [5] is -3.71% (inactive). The outcome in assay [8] was inactive. Further, the Potency entry in [18], in [13], in assay [14], in assay [15] and in [17] was “inactive” each time. For the same compound, the max response in assay [12] (setting [19]) is 24.3%; in [12] (setting [20]), 28.7%.

For the compound `O=c1c(-c2cc(F)cc(F)c2)nc2cncnc2n1-c1ccccc1`, the Potency in [1] was > 11.4 µM (inactive); in assay [3], 12.6 µM (active); in [6], > 9.22 µM (inactive); in [7], > 46 µM (inactive). Moreover, the activity change, negative = inhibition is -15.8% (inactive) in assay [2], -2.26% (inactive) in [4] and 6.93% (inactive) in [12]. Also, the activity, negative = inhibition in [5] is -16.9% (inactive). The result in [8] was inactive. The results for the max response in assay [12] (setting [19]) and in assay [12] (setting [20]) were 22.2% and 28.7%, respectively. Besides, the Potency result in assay [13], in assay [14], in [15] and in assay [17] was “inactive” in each case.

Values taken from PubChem BioAssay (NCATS).
